Eya2 inh: inhibitors of human Eya2 phosphatase activity | hit rate 0.006% among 330,000 | O00167 | recombinant Eya2, OMFP fluorescence dephosphorylation (OMFP is methylfluorescein phosphate) | Potency, µM (titrated, usually from 76.9 µM), hits mostly inhibitors | AID 488837
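Eya2 (0.2 uM) preincubated 10 min at ambient with compound, then OMFP substrate added at 50 uM; 10 min reaction in 50 mM HEPES pH 7.5, 50 mM NaCl, 5 uM MgCl2, 0.05% BSA, 1 mM DTT. Fluorescence read at Ex 485/Em 525 nm.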
GALK inh: galactokinase (human) inhibition | P51570 | Purified GALK, Kinase-Glo residual ATP luminescence | Potency, µM (highest dose often 57.5 µM), most hits filed as inhibitors | hit rate 0.007% among 270,000
Target sequence (P51570 whole entry, looked up): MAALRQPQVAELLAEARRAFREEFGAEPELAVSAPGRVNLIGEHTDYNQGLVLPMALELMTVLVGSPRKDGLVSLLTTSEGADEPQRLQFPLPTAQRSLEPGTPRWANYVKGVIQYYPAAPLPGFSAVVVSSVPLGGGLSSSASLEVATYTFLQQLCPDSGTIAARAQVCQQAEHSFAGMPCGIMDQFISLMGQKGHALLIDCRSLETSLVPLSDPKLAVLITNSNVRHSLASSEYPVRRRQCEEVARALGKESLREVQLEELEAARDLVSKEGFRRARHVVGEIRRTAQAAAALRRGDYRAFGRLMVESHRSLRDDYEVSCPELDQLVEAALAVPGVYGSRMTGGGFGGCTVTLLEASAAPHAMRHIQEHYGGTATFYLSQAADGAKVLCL
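Kinase-Glo Plus luminescence measured ATP left after a 1 h room-temperature reaction. The reaction used 5 nM GALK, 100 uM galactose and 35 uM ATP at pH 8.0 (20 mM HEPES, 5 mM MgCl2, 60 mM NaCl, 1 mM DTT, 0.01% BSA).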
USP2a block: USP2a (human) protease inhibition. O75604. USP2 core, Ub-CHOP2 coupled fluorogenic reporter, 485/531. Potency, µM (titrated, usually from 38.3 µM), actives largely listed as inhibitors. hit rate 0.01% among 330,000. AID 463254
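USP2 core (10nM final) preincubated 30min RT with compound in 20mM Tris-HCl pH 8.0, 2mM CaCl2, 2mM beta-mercaptoethanol, 0.05% CHAPS; 25nM Ub-CHOP2 plus 25nM reporter substrate added, fluorescence (Ex485/Em531) read after 60min.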
ClpP mod: qHTS Assay for Activators of ClpP; purified B. subtilis ClpP, FRET peptide cleavage, 20 min; hit rate 1.9% among 340,000; AID 651965, 2013; Potency, µM (series often up to 57.5 µM); ATP-dependent Clp protease proteolytic subunit (Bacillus subtilis (strain 168)), P80244; active = well fitted falling curve with a large enough effect; inconclusive = small, poorly fitted or top-dose-only effect; inactive = no such curve, though single readings can be large or run the other way; also: the source files actives as falling curves though it sought activators and does not explain the sign; nearly all actives have a fitted effect of over 65% in size
Target sequence (P80244 whole entry, looked up): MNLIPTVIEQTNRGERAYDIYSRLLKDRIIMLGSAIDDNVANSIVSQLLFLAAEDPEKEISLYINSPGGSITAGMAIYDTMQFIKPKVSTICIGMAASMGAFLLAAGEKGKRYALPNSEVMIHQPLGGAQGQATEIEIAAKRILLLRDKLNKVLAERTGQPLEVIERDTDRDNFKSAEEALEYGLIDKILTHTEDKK
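Buffer: 100 mM Tris/HCl pH8, 100 mM KCl, 0.05% low protease BSA, 2.5% glycerol, 0.01% Tween-20. ClpP 10 microg/mL final; 20 min RT; delta FRET normalized to ADEP and DMSO controls.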
A number is an active result; i = inactive; ? = inconclusive; nt = no result given; [ ] = another dose, or the depositor's remark. The sample as a whole holds a higher share of hits than the screen did. Unless noted, calls follow the shape of the dose curve; as a rule, active = well fitted inhibition curve with a large enough effect; inconclusive = small, poorly fitted or top-dose-only effect, or effect the other way; inactive = flat fitted curve, though single readings scatter.

SMILES	Eya2 inh	GALK inh	USP2a block	ClpP mod
O=c1c2c(nc(NCCO)n1CC1CCCCC1)-c1ccccc1CC21CCCC1	i	i	i	28.2µM
O=C(CC1SC(N2CCCC2)=NC1=O)Nc1ccc(C(=O)N2CCN(c3cccc(Cl)c3)CC2)cc1 (stereo not given)	i	nt	i	31.6µM
COc1ccccc1-n1cccc1C=O	i	i	i	i
O=C(NCc1cccnc1)c1ccc2c(c1)C(=O)N(Cc1ccccc1)C2=O	i	i	i	i
Nc1c(S(=O)(=O)c2ccccc2)c2nc3ccccc3nc2n1C1CC1	i	i	i	nt
c1ccc(-c2cn3c(n2)-c2ccccc2C3)cc1	i	i	i	14µM
COc1ccc(-c2cc(C(F)(F)F)nc(-n3cncn3)n2)cc1	i	i	i	20µM
CCN(CC)C(=O)C1CCCN(Cc2ccccc2)C1 (stereo not given)	i	i	i	i
Cc1ccc(S(=O)(=O)NCC(c2ccc3c(c2)OCO3)N2CCOCC2)cc1 (stereo not given)	i	nt	i	28µM
Cc1cc(C)c2c(c1)NC(=O)C2(O)CC(=O)c1cccs1 (stereo not given)	nt	i	nt	i
Cc1cc(C=Nc2ccc(/C=C/c3ccnc4ccccc34)cc2)ccc1N(C)C	nt	nt	nt	i
CC1=CC(c2ccc(Cl)cc2)n2nc(NS(=O)(=O)c3ccc(C)cc3)nc2N1 (stereo not given)	i	i	i	22µM
Cc1ccc2nc(-c3ccc(NC(=O)CCS(=O)(=O)c4ccccc4)cc3)sc2c1	i	i	i	nt
CCOc1cc(N2CCOCC2)c(OCC)cc1NC(=O)CSc1ncn[nH]1	i	i	i	nt
CC(=O)Nc1ccc(C(=O)OCC(=O)c2ccc(S(=O)(=O)N3CCCCC3)cc2)cc1	i	nt	i	i
COc1ccccc1Oc1coc2c(CN3CCN(C)CC3)c(O)ccc2c1=O	i	i	i	25µM
NC(=S)NNC(=O)Nc1ccc(Cl)c(Cl)c1	i	i	i	22µM
CCc1ccc(-n2nc(CO)c(C(=O)NCc3ccccc3OC)n2)cc1	nt	nt	nt	i
CCOC(=O)c1c(NS(=O)(=O)c2ccc(Br)cc2)sc2c1CCC2	nt	nt	nt	i
O=C(CN1C(=O)NC2(CCCC2)C1=O)NCCc1ccc(Cl)cc1Cl	i	nt	i	i
CC1(C)CCCN(C(=O)c2coc(=O)c(Br)c2)C1	i	i	i	25.1µM
Cc1cc(=O)[nH]c2n[nH]c(-c3ccccc3)c12	i	i	i	25µM
Cc1cccc(/C=C/c2ccccc2)n1	i	nt	nt	nt
COc1ccc(Cc2nc3ccc(C(=O)NCCc4ccncc4)cc3o2)cc1OC	i	i	i	i
COc1ccc(OC)c(CNC(=O)c2ccc3c(c2)c(C)c(C)n3Cc2ccc(Cl)cc2)c1	nt	nt	nt	32µM
SMILES	Eya2 inh	GALK inh	USP2a block	ClpP mod
COC(=O)c1ccccc1NC(=O)Oc1ccc(F)cc1	i	i	i	25µM
Cc1ccccc1NC(=O)CS(=O)(=O)c1cccc2nsnc12	nt	nt	nt	i
c1ccc(-n2nnnc2SCc2cn3cccnc3n2)cc1	i	i	i	25µM
Cc1ccc(O)c(-c2cc(C(F)(F)C(F)F)nc(-c3ccccc3)n2)c1	i	i	i	25µM
CCOc1ccc(C(C(=O)NCC2CCCO2)N(C(=O)c2snc(C(N)=O)c2N)c2ccc(F)cc2)cc1 (stereo not given)	i	i	i	i
CCn1c(NCCCO)nc2c(c1=O)C(C)(CC)Cc1ccccc1-2 (stereo not given)	i	i	i	i
Cc1c(CCNC(=O)Cc2ccc(F)cc2)sc2nc(-c3ccc(F)cc3)nn12	nt	nt	nt	i
Cc1ccnc(NS(=O)(=O)c2ccc(NS(=O)(=O)c3cc(Cl)ccc3Cl)cc2)n1	i	i	i	i
Cc1cc(NC(=O)CCC(=O)N(c2cccc(F)c2)C(C(=O)NC2CCCC2)c2ccc(C)o2)no1 (stereo not given)	i	i	i	28.2µM
Fc1ccc(C2=CC(c3ccco3)n3ncnc3N2)cc1 (stereo not given)	i	i	i	i
CC(=O)N1N=C(c2ccc(Br)cc2)OC1(C)CC(=O)Nc1ccccc1 (stereo not given)	i	i	i	25µM
COc1ccc([N+](=O)[O-])cc1NC(=O)C(C)Sc1nc(C)c(C)c(C)n1 (stereo not given)	i	i	i	28µM
COc1cccc(NC(=O)CCc2nnc3ccc(NCc4ccco4)nn23)c1	i	i	i	i
Cc1ccc(-c2nnn(CC(=O)NCC3CC3)n2)o1	i	i	i	i
CCCN(CC(=O)Nc1ccc(F)c(F)c1F)C(=O)c1cc([N+](=O)[O-])ccc1N1CCOCC1	i	nt	i	22µM
CCOc1ccccc1NC(=O)c1cc(=O)c2ccccc2o1	i	i	i	i
C[C@@]12CCC=C[C@H]1[C@H](c1ccc(F)c(/C=C/c3ccccc3)c1)N(Cc1ccccc1)C2=O	i	i	i	28.2µM
COc1ccc(CNCCC(c2ccc(F)cc2)c2ccc(OC)cc2)cc1 (stereo not given)	i	i	i	28µM
COc1ccc(S(=O)(=O)N2CCN(Cc3ccc4c(c3)OCO4)CC2)c2ccccc12	i	i	i	i
Cc1cc(/C=C/c2ccnc3ccccc23)ccc1N(C)C	nt	nt	nt	i
CCCn1c(=O)[nH]c(=O)c2c1nc(-c1ccc(OC(F)F)c(OC)c1)n2CCOC	i	i	i	25µM
CCOC(=O)C1CCN(S(=O)(=O)c2cccc(-c3cn4cc(Cl)ccc4n3)c2)CC1	i	i	i	?
Cc1ccc(Nc2c(-c3ccccc3O)nc3cnccn23)cc1	i	i	i	nt
O=C(NCc1ccccc1)N(Cc1cc2cc3c(cc2[nH]c1=O)OCO3)CC1CCCO1 (stereo not given)	i	i	i	28µM
COc1ccc(Nc2nc(-c3ccc4c(c3)NC(=O)CO4)cs2)cc1	?	i	i	nt
SMILES	Eya2 inh	GALK inh	USP2a block	ClpP mod
COc1ccc2[nH]c(=O)c(CN(CCc3ccccc3)C(C)=O)cc2c1	?	i	i	28µM
S=C(NCc1cccnc1)Nc1ccc(Cl)c(Cl)c1	i	i	i	i
COc1ccnc(NCc2cccnc2)c1C#N	i	i	i	31.6µM
Cc1cc(C)cc(C(=O)NCCCc2ccccc2)c1	i	i	i	nt
Cc1ccc(-c2c3c(=O)n(C)c(=O)n(C)c3cn2-c2cc(C)ccc2O)cc1	nt	nt	nt	3.5µM
Cc1cc(NCCC(C)C)n2nc(C)c(-c3ccccc3)c2n1	i	i	i	28µM
COc1ccc2[nH]c(=O)c(CN(Cc3cccs3)Cc3nnnn3C(C)(C)C)cc2c1	i	i	i	31.6µM
CCOCCCNC(=S)NCCCNc1nc2cc3c(cc2cc1C#N)OCO3	i	i	i	10µM
CC(C)c1ccc(NC(=O)CSc2ncnc3c2sc2ccccc23)cc1	nt	nt	nt	i
CCCCC(CCC(=O)Nc1ccn(-c2ccccc2)n1)C(=O)O (stereo not given)	40µM	i	i	i

Compound activity: PubChem, National Center for Advancing Translational Sciences (NCATS)
